# According to PubChem BioAssay (Tox21):
# Values without a mark were called inactive. Results filed as inconclusive are left out. A call without a number means that no potency is given here. The source made the active and inactive calls. The call rests on the fitted dose curve; in most records, active means well fitted curve in the direction sought with a large enough effect in the repeat runs; inconclusive means weak or mixed curves; inactive means no such curve, though single readings can be large; an effect the other way counts as inactive or inconclusive.
# How the values were obtained:
# [1] = qHTS RealTime-Glo MT Cell Viability Assay in HepG2 cells - 40 hour (AID 1224870); further: nearly all actives have a fitted effect of over 50% in size; further: potency means the concentration at half of the fitted maximal effect
# Summary of the method: (§1)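 HepG2 cells mixed with RealTime-Glo MT reagents (NanoLuc plus cell-permeant prosubstrate) were seeded at 600 cells/well, incubated 5 h at 37 C/5% CO2, then pinned with compounds in DMSO; nonlytic luminescence tracked viability during 40 h treatment.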
# [2] = A CellTox Green Cytotoxicity Assay to monitor cytotoxicity in HEK293 cells - 40 hour (AID 1224871); further: nearly all actives have a fitted effect of over 45% in size; further: potency means the concentration at half of the fitted maximal effect
# Summary of the method: (§2)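 Cells (HEK293, 600/well) and dye reagent are dispensed together. After 5 h at 37 C, 23 nL compound is pinned in. Plates stay at 37 C for 40 h with fluorescence read at 0h, 8h, 16h, 24h, 32h and 40h.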
# [3] = qHTS RealTime-Glo MT Cell Viability Assay in HEK293 cells - 16 hour (AID 1224872); further: nearly all actives have a fitted effect of over 50% in size; further: potency means the concentration at half of the fitted maximal effect
# Summary of the method: (§3)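 Nonlytic real-time viability readout: viable cells convert prosubstrate to NanoLuc substrate, giving luminescence proportional to live cell number. HEK293, 600 cells/well, compound added after 5 h, continuous culture at 37 C.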
# [4] = qHTS RealTime-Glo MT Cell Viability Assay in HepG2 cells - 8 hour (AID 1224873); further: nearly all actives have a fitted effect of over 55% in size
# Summary of the method: as §1
# [5] = A CellTox Green Cytotoxicity Assay to monitor cytotoxicity in HEK293 cells - 24 hour (AID 1224875); further: nearly all actives have a fitted effect of over 45% in size; further: potency means the concentration at half of the fitted maximal effect
# Summary of the method: as §2
# [6] = A CellTox Green Cytotoxicity Assay to monitor cytotoxicity in HepG2 cells - 16 hour (AID 1224876); further: nearly all actives have a fitted effect of over 45% in size; further: potency means the concentration at half of the fitted maximal effect
# Summary of the method: (§4)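 Cells and non-lytic dye reagent are dispensed together (600 HepG2 cells/well) and incubated 5 h before DMSO compound transfer. Kinetic fluorescence is then recorded in the same wells during 40 h at 37 C.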
# [7] = qHTS RealTime-Glo MT Cell Viability Assay in HepG2 cells - 32 hour (AID 1224877); further: nearly all actives have a fitted effect of over 55% in size; further: potency means the concentration at half of the fitted maximal effect
# Summary of the method: (§5)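 Luminescence read-out: viable HepG2 cells reduce a prosubstrate to a NanoLuc substrate, giving a signal proportional to live cell number. Reads taken at 0, 8, 16, 24, 32 and 40 h of compound exposure at 37 C.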
# [8] = A CellTox Green Cytotoxicity Assay to monitor cytotoxicity in HepG2 cells - 24 hour (AID 1224878); further: nearly all actives have a fitted effect of over 45% in size; further: potency means the concentration at half of the fitted maximal effect
# Summary of the method: as §4
# [9] = A CellTox Green Cytotoxicity Assay to monitor cytotoxicity in HepG2 cells - 40 hour (AID 1224879); further: nearly all actives have a fitted effect of over 40% in size; further: potency means the concentration at half of the fitted maximal effect
# Summary of the method: as §4
# [10] = qHTS RealTime-Glo MT Cell Viability Assay in HEK293 cells - 0 hour (AID 1224880)
# Summary of the method: (§6)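 Real-time viability in HEK293: signal arises when living cells convert a prosubstrate for NanoLuc in the medium, so luminescence tracks viable cell number. Compound (23 nL, DMSO) added 5 h post-seeding; kinetic reads at 0–40 h, 37 C.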
# [11] = A CellTox Green Cytotoxicity Assay to monitor cytotoxicity in HEK293 cells - 32 hour (AID 1224881); further: nearly all actives have a fitted effect of over 40% in size; further: potency means the concentration at half of the fitted maximal effect
# Summary of the method: as §2
# [12] = A CellTox Green Cytotoxicity Assay to monitor cytotoxicity in HepG2 cells - 32 hour (AID 1224883); further: nearly all actives have a fitted effect of over 50% in size; further: potency means the concentration at half of the fitted maximal effect
# Summary of the method: as §4
# [13] = qHTS RealTime-Glo MT Cell Viability Assay in HepG2 cells - 16 hour (AID 1224885); further: nearly all actives have a fitted effect of over 50% in size
# Summary of the method: as §5
# [14] = qHTS RealTime-Glo MT Cell Viability Assay in HEK293 cells - 8 hour (AID 1224887); further: nearly all actives have a fitted effect of over 50% in size; further: potency means the concentration at half of the fitted maximal effect
# Summary of the method: as §6
# [15] = A CellTox Green Cytotoxicity Assay to monitor cytotoxicity in HEK293 cells - 16 hour (AID 1224888); further: nearly all actives have a fitted effect of over 35% in size
# Summary of the method: as §2
# [16] = qHTS RealTime-Glo MT Cell Viability Assay in HepG2 cells - 0 hour (AID 1224889); further: nearly all actives have a fitted effect of over 50% in size
# Summary of the method: as §5
# [17] = A CellTox Green Cytotoxicity Assay to monitor cytotoxicity in HepG2 cells - 0 hour (AID 1224882); further: nearly all actives have a fitted effect of over 35% in size
# Summary of the method: as §4
# [18] = A CellTox Green Cytotoxicity Assay to monitor cytotoxicity in HEK293 cells - 8 hour (AID 1224884); further: nearly all actives have a fitted effect of over 35% in size
# Summary of the method: as §2
# [19] = qHTS RealTime-Glo MT Cell Viability Assay in HEK293 cells - 40 hour (AID 1224874); conditions: RealTime-Glo luminescence; max response: hits give low values; further: nearly all actives have a fitted effect of over 50% in size; further: potency means the concentration at half of the fitted maximal effect
# Summary of the method: as §6
# [20] = qHTS RealTime-Glo MT Cell Viability Assay in HEK293 cells - 24 hour (AID 1224886); further: nearly all actives have a fitted effect of over 50% in size; further: potency means the concentration at half of the fitted maximal effect
# Summary of the method: as §3
smiles,measurement,setting,value
Nc1nc2ccc([N+](=O)[O-])cc2s1,Potency,[1],inactive
same,Potency,[2],inactive
same,Potency,[3],inactive
same,Potency,[4],inactive
same,Potency,[5],inactive
same,Potency,[6],49 µM (active)
same,Potency,[7],inactive
same,Potency,[8],43.6 µM (active)
same,Potency,[9],43.6 µM (active)
same,Potency,[10],inactive
same,Potency,[11],inactive
same,Potency,[12],43.6 µM (active)
same,Potency,[13],inactive
same,Potency,[14],inactive
same,Potency,[15],inactive
same,Potency,[16],inactive
CN1C(=O)c2ccccc2C1=O,Potency,[1],inactive
same,Potency,[2],inactive
same,Potency,[3],inactive
same,Potency,[4],inactive
same,Potency,[5],inactive
same,Potency,[6],inactive
same,Potency,[7],inactive
same,Potency,[8],inactive
same,Potency,[9],inactive
same,Potency,[10],inactive
same,Potency,[11],inactive
same,Potency,[17],inactive
same,Potency,[18],inactive
same,Potency,[13],inactive
same,Potency,[14],inactive
same,Potency,[15],inactive
same,Potency,[16],inactive
CCOC(=O)c1ccc(I)cc1,Potency,[1],inactive
same,Potency,[2],35 µM (active)
same,Potency,[4],inactive
same,max response,[19],-24.8%
same,Potency,[5],35 µM (active)
same,Potency,[6],inactive
same,Potency,[7],inactive
same,Potency,[8],inactive
same,Potency,[9],inactive
same,Potency,[10],inactive
same,Potency,[11],35 µM (active)
same,Potency,[17],inactive
same,Potency,[12],inactive
same,Potency,[13],inactive
same,Potency,[16],inactive
CCCCN(CCCC)C(C(N)=O)c1ccc(OC)cc1 (stereo not drawn),Potency,[1],inactive
same,Potency,[2],inactive
same,Potency,[3],inactive
same,Potency,[4],inactive
same,Potency,[5],inactive
same,Potency,[6],inactive
same,Potency,[7],inactive
same,Potency,[9],inactive
same,Potency,[10],inactive
same,Potency,[11],inactive
same,Potency,[17],inactive
same,Potency,[12],inactive
same,Potency,[18],inactive
same,Potency,[13],inactive
same,Potency,[20],inactive
same,Potency,[14],inactive
same,Potency,[15],inactive
same,Potency,[16],inactive
NC(=O)c1ccncc1,Potency,[1],inactive
same,Potency,[2],inactive
same,Potency,[3],inactive
same,Potency,[4],inactive
same,Potency,[5],inactive
same,Potency,[6],inactive
same,Potency,[7],inactive
same,Potency,[8],inactive
same,Potency,[9],inactive
same,Potency,[10],inactive
same,Potency,[11],inactive
same,Potency,[12],inactive
same,Potency,[18],inactive
same,Potency,[13],inactive
same,Potency,[20],inactive
same,Potency,[14],inactive
same,Potency,[15],inactive
same,Potency,[16],inactive
Nc1ccc(N=Nc2ccccc2)c(N)c1,Potency,[1],inactive
same,Potency,[2],inactive
same,Potency,[3],42.7 µM (active)
same,Potency,[19],38.1 µM (active)
same,Potency,[5],inactive
same,Potency,[6],inactive
same,Potency,[7],inactive
same,Potency,[8],inactive
same,Potency,[9],inactive
same,Potency,[11],inactive
same,Potency,[17],inactive
same,Potency,[12],inactive
same,Potency,[18],inactive
same,Potency,[20],42.7 µM (active)
same,Potency,[15],inactive
same,Potency,[16],inactive
C1COC1,Potency,[1],inactive
same,Potency,[2],inactive
same,Potency,[3],inactive
same,Potency,[4],inactive
same,Potency,[5],inactive
same,Potency,[6],inactive
same,Potency,[7],inactive
same,Potency,[8],inactive
same,Potency,[9],inactive
same,Potency,[10],inactive
same,Potency,[11],inactive
same,Potency,[17],inactive
same,Potency,[12],inactive
same,Potency,[18],inactive
same,Potency,[20],inactive
same,Potency,[14],inactive
same,Potency,[16],inactive
N#[N+]c1ccc2c(S(=O)(=O)[O-])cccc2c1O,Potency,[1],inactive
same,Potency,[2],inactive
same,Potency,[3],inactive
same,Potency,[4],inactive
same,Potency,[5],inactive
same,Potency,[6],inactive
same,Potency,[7],inactive
same,Potency,[8],inactive
same,Potency,[9],inactive
same,Potency,[10],inactive
same,Potency,[11],inactive
same,Potency,[17],inactive
same,Potency,[12],inactive
same,Potency,[18],inactive
same,Potency,[13],inactive
same,Potency,[15],inactive
same,Potency,[16],inactive
COC(=O)c1nc(Cl)c(Cl)nc1N,Potency,[1],12 µM (active)
same,Potency,[2],13.4 µM (active)
same,Potency,[3],12 µM (active)
same,Potency,[19],4.77 µM (active)
same,Potency,[7],10.7 µM (active)
same,Potency,[10],inactive
same,Potency,[11],19 µM (active)
same,Potency,[20],9.52 µM (active)
same,Potency,[14],6.74 µM (active)
same,Potency,[16],inactive
Nc1ncnc2c1ncn2[C@H]1CC[C@@H](CO)O1,Potency,[1],inactive
same,Potency,[2],inactive
same,Potency,[3],inactive
same,Potency,[4],inactive
same,Potency,[5],inactive
same,Potency,[6],inactive
same,Potency,[7],inactive
same,Potency,[8],inactive
same,Potency,[9],inactive
same,Potency,[10],inactive
same,Potency,[11],inactive
same,Potency,[17],inactive
same,Potency,[12],inactive
same,Potency,[18],inactive
same,Potency,[20],inactive
same,Potency,[14],inactive
same,Potency,[15],inactive
same,Potency,[16],inactive
CCC(C)(C)OC,Potency,[1],inactive
same,Potency,[2],inactive
same,Potency,[3],inactive
same,Potency,[4],inactive
same,Potency,[5],inactive
same,Potency,[6],inactive
same,Potency,[7],inactive
same,Potency,[8],inactive
same,Potency,[9],inactive
same,Potency,[10],inactive
same,Potency,[11],inactive
same,Potency,[17],inactive
same,Potency,[12],inactive
same,Potency,[13],inactive
same,Potency,[20],inactive
same,Potency,[14],inactive
same,Potency,[15],inactive
same,Potency,[16],inactive
CC(C)=CC(=O)C=C(C)C,Potency,[1],inactive
same,Potency,[2],inactive
same,Potency,[3],inactive
same,Potency,[4],inactive
same,Potency,[5],inactive
same,Potency,[6],inactive
same,Potency,[7],inactive
same,Potency,[8],inactive
same,Potency,[9],inactive
same,Potency,[10],inactive
same,Potency,[11],inactive
same,Potency,[17],inactive
same,Potency,[12],inactive
same,Potency,[18],inactive
same,Potency,[13],inactive
same,Potency,[14],inactive
same,Potency,[15],inactive
same,Potency,[16],inactive
CCCCCCCC/C=C\CCCCCCCCCCCC(=O)O,Potency,[1],inactive
same,Potency,[2],inactive
same,Potency,[3],inactive
same,Potency,[4],inactive
same,Potency,[5],inactive
same,Potency,[7],inactive
same,Potency,[8],inactive
same,Potency,[9],inactive
same,Potency,[10],inactive
same,Potency,[11],inactive
same,Potency,[17],inactive
same,Potency,[12],inactive
same,Potency,[18],inactive
same,Potency,[20],inactive
same,Potency,[14],inactive
same,Potency,[15],inactive
same,Potency,[16],inactive
CCC(C)COC(C)=O (stereo not drawn),Potency,[1],inactive
same,Potency,[2],inactive
same,Potency,[3],inactive
same,Potency,[4],inactive
same,Potency,[5],inactive
same,Potency,[6],inactive
same,Potency,[7],inactive
same,Potency,[8],inactive
same,Potency,[9],inactive
same,Potency,[10],inactive
same,Potency,[11],inactive
same,Potency,[12],inactive
same,Potency,[18],inactive
same,Potency,[13],inactive
same,Potency,[20],inactive
same,Potency,[14],inactive
same,Potency,[15],inactive
same,Potency,[16],inactive
CC(CC1c2ccccc2CCc2ccccc21)CN(C)C (stereo not drawn),Potency,[1],inactive
same,Potency,[2],inactive
same,Potency,[3],inactive
same,Potency,[4],inactive
same,Potency,[5],inactive
same,Potency,[6],inactive
same,Potency,[7],inactive
same,Potency,[10],inactive
same,Potency,[11],inactive
same,Potency,[17],inactive
same,Potency,[13],inactive
same,Potency,[20],inactive
same,Potency,[14],inactive
same,Potency,[15],inactive
same,Potency,[16],inactive
